Experimental data reported in PubChem BioAssay (NCI).
About 83,000 compounds went through this panel and 20% of them were active in at least one assay; those are over-represented in the sample as a whole.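 Single-concentration screen, 48 h exposure, 96-well plates. Endpoint: percent growth. Below 10 = active.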 Active and inactive are the calls of the source.

How the values were obtained:
Experiment in all cases: NCI-60 one-dose screen, 48 h (100 = growth as untreated, 0 = no growth, -100 = all killed)
Conditions in all cases: 10 µM unless noted
HCT-15 colon = system: HCT-15 colon
HT29 colon = system: HT29 colon
SNB-19 CNS = system: SNB-19 CNS
U251 CNS = system: U251 CNS
PC-3 prostate = system: PC-3 prostate
SK-MEL-5 melanoma = system: SK-MEL-5 melanoma
UACC-62 melanoma = system: UACC-62 melanoma
SK-MEL-28 melanoma = system: SK-MEL-28 melanoma
SK-MEL-2 melanoma = system: SK-MEL-2 melanoma
EKVX NSCLC = system: EKVX NSCLC
SN12C renal = system: SN12C renal
UO-31 renal = system: UO-31 renal
TK-10 renal = system: TK-10 renal
ACHN renal = system: ACHN renal
CAKI-1 renal = system: CAKI-1 renal
A498 renal = system: A498 renal
CCRF-CEM leukemia = system: CCRF-CEM leukemia
MOLT-4 leukemia = system: MOLT-4 leukemia
LOX IMVI melanoma = system: LOX IMVI melanoma

Measured: growth

COc1ccc(-c2ccc(-c3ccc(C(=N)N)cn3)s2)cc1OC
inactive: HCT-15 colon 99.8% | HT29 colon 65.5% | SNB-19 CNS 94.7% | U251 CNS 88.3% | PC-3 prostate 93.5% | SK-MEL-5 melanoma 88.7% | UACC-62 melanoma 98.1% | SK-MEL-28 melanoma 98% | SK-MEL-2 melanoma 109% | EKVX NSCLC 89.1% | SN12C renal 90.6% | UO-31 renal 85.7% | TK-10 renal 128% | ACHN renal 93.8% | CAKI-1 renal 110% | A498 renal 78.5% | CCRF-CEM leukemia 97.6% | MOLT-4 leukemia 72.2%

C=C1C(=O)O[C@H]2[C@H]1CC/C(Cn1cc(CNC(=O)Cc3cn(C(=O)c4ccc(Cl)cc4)c4ccc(OC)cc34)nn1)=C\CC[C@@]1(C)O[C@@H]21
inactive: HCT-15 colon 52.3% | SNB-19 CNS 47% | U251 CNS 14.2% | SK-MEL-5 melanoma 48.8% | SK-MEL-2 melanoma 17.1% | EKVX NSCLC 52.6% | SN12C renal 19.3% | UO-31 renal 30.2% | ACHN renal 15% | CAKI-1 renal 67.4% | A498 renal 53.7%
active: HT29 colon -57.4% | PC-3 prostate 7.48% | UACC-62 melanoma 8.27% | SK-MEL-28 melanoma -56.9% | TK-10 renal -46.8% | CCRF-CEM leukemia -34% | MOLT-4 leukemia -23.5%

COc1cccc(CC(C)=C(c2ccc(OCCN(C)C)cc2)c2ccc(OCCN(C)C)cc2)c1
inactive: SNB-19 CNS 15.2% | PC-3 prostate 15.6% | SK-MEL-2 melanoma 14% | EKVX NSCLC 62% | A498 renal 76.8%
active: HCT-15 colon -37.8% | HT29 colon -72.7% | U251 CNS -77.8% | SK-MEL-5 melanoma -95.1% | UACC-62 melanoma -90.7% | LOX IMVI melanoma -84.3% | SN12C renal -12.2% | UO-31 renal -91.3% | TK-10 renal -15.2% | ACHN renal -82.4% | CCRF-CEM leukemia -19.5% | MOLT-4 leukemia -25.5%
